System: Vero E6 infected with SARS-CoV-2
Assay: inhibition of SARS-CoV-2 cytopathic effect; higher = more antiviral protection, active = above 15
Conditions: 48 h

Measured: inhibition of SARS-CoV-2 cytopathic effect

O=C1C(O)=C(O)C(=O)C(O)=C1O [tetroquinone]
inactive: 1 nM -0.23% | 8.33 nM 0.57% | 100 nM 1.71% | 833.33 nM -0.73% | 10000 nM -0.73%

Clc1ccccc1C(c1ccccc1)(c1ccccc1)n1ccnc1 [clotrimazole]
inactive: 1 nM -0.06% | 8.33 nM -0.06% | 100 nM -0.28% | 833.33 nM 0.61% | 10000 nM 2.73%

C[C@H](c1ccc(F)cc1CCCC(=O)O)N(c1cc(F)ccc1F)S(=O)(=O)c1ccc(Cl)cc1
inactive: 1 nM -1.95% | 8.33 nM -1.39% | 100 nM -1.46% | 833.33 nM -3.65% | 10000 nM -5.49%

CCN(CC)CCN(Cc1ccc(-c2ccc(C(F)(F)F)cc2)cc1)C(=O)Cn1c(SCc2ccc(F)cc2)nc(=O)c2c1CCC2 [darapladib]
inactive: 1 nM 1.47% | 8.33 nM 1.73% | 100 nM -1.85% | 833.33 nM -2.02% | 10000 nM -25.3%

O=C(O)COc1ccc(OCCNC[C@H](O)COc2ccccc2)cc1
inactive: 1 nM -0.61% | 8.33 nM -0.47% | 100 nM -1.08% | 833.33 nM 0.26% | 10000 nM 1.07%

CC(C)(N)c1cc(C(=O)N[C@@H]2CCc3ccc(Oc4ccnc5c4CCC(=O)N5)cc3C2)cc(C(F)(F)F)c1
inactive: 1 nM 0.3% | 8.33 nM 1.69% | 100 nM 1.9% | 833.33 nM -3.12% | 10000 nM -8.56%

COC(=O)N[C@H](C(=O)N[C@@H](Cc1ccccc1)[C@@H](O)CN(Cc1ccc(-c2ccccn2)cc1)NC(=O)[C@@H](NC(=O)OC)C(C)(C)C)C(C)(C)C [atazanavir]
inactive: 1 nM -1.78% | 8.33 nM 2.1% | 100 nM 1.84% | 833.33 nM -0.5% | 10000 nM -0.09%

Cc1cc(C)c(S(=O)(=O)Nc2ccccc2C(F)(F)F)c(C)c1
inactive: 1 nM 2.1% | 8.33 nM 6.17% | 100 nM 4.56% | 833.33 nM 2.55% | 10000 nM 4.64%

CC(C)NC[C@@H](O)COc1ccccc1-n1cccc1 (racemic) [isamoltane]
inactive: 1 nM 1.05% | 8.33 nM -0.83% | 100 nM 1.76% | 833.33 nM 1.65% | 10000 nM -0.73%

CCCN[C@@H]1CCc2c(OC)cccc2[C@@H]1C
inactive: 1 nM -1.51% | 8.33 nM -1.5% | 100 nM -0.05% | 833.33 nM -0.17% | 10000 nM -3.49%

COc1cc(C=O)ccc1O [vanillin]
inactive: 1 nM 1.74% | 8.33 nM 0.89% | 100 nM 1.04% | 833.33 nM -1.54% | 10000 nM -2.8%

Cc1c(NC(=O)c2cccnc2)c(=O)n(-c2ccccc2)n1C [nifenazone]
inactive: 1 nM -4.14% | 8.33 nM 0.87% | 100 nM 1.34% | 833.33 nM -1.46% | 10000 nM 0.61%

COc1ccc(CC2NCCc3c2[nH]c2ccc(C)cc32)c(Cl)c1OC (stereo not given)
inactive: 1 nM 0.04% | 8.33 nM 1.87% | 100 nM 6.67% | 833.33 nM -1.77% | 10000 nM -7.05%

Cn1cnc([N+](=O)[O-])c1Sc1ncnc2[nH]cnc12 [azathioprine]
inactive: 1 nM -3.67% | 8.33 nM 2.21% | 100 nM 2.74% | 833.33 nM 3.46% | 10000 nM -3.46%

O=C(O)Cc1sc(-c2ccccc2)nc1-c1ccc(Cl)cc1 [fentiazac]
inactive: 1 nM -0.18% | 8.33 nM -2.64% | 100 nM -1.78% | 833.33 nM 0.61% | 10000 nM 1.91%

C[C@]12CCC(=O)C=C1CC[C@@H]1[C@@H]2[C@@H](O)C[C@@]2(C)[C@H]1CC[C@]2(O)C(=O)COC(=O)CCC(=O)O [hydrocortisone-hemisuccinate]
inactive: 1 nM -3.36% | 8.33 nM -5.52% | 100 nM -5.26% | 833.33 nM -3.7% | 10000 nM -4.67%

COc1ccc(-c2cc(=O)c3c(O)cc(O[C@@H]4O[C@H](CO[C@@H]5O[C@@H](C)[C@H](O)[C@@H](O)[C@H]5O)[C@@H](O)[C@H](O)[C@H]4O)cc3o2)cc1O [diosmin]
inactive: 1 nM 3.94% | 8.33 nM -0.11% | 100 nM -2.26% | 833.33 nM 4.64% | 10000 nM -2.85%

CCCNCC(O)COc1ccccc1C(=O)CCc1ccccc1 (stereo not given) [propafenone]
inactive: 1 nM -2.13% | 8.33 nM -0.69% | 100 nM 2.83% | 833.33 nM 3.83% | 10000 nM -0.5%

CCCCCCCCCCCCCC[C@@H](O)[C@@H](O)[C@@H](N)CO [phytosphingosine]
inactive: 1 nM -6.1% | 8.33 nM -0.27% | 100 nM -1.1% | 833.33 nM -3.05% | 10000 nM -6.04%

CCC(c1ccccc1)c1c(O)c2ccccc2oc1=O (stereo not given) [phenprocoumon]
inactive: 1 nM -0.55% | 8.33 nM 0.6% | 100 nM 1.1% | 833.33 nM -0.13% | 10000 nM -0.87%

c1cc(CN2CCCNCCNCCCNCC2)ccc1CN1CCCNCCNCCCNCC1 [plerixafor]
inactive: 1 nM -2.23% | 8.33 nM -1.5% | 100 nM 0.88% | 833.33 nM 0.29% | 10000 nM 1.12%

CC(=O)c1c(O)cc(C)oc1=O [dehydroacetic-acid]
inactive: 1 nM 2.87% | 8.33 nM 3.44% | 100 nM 2.94% | 833.33 nM 2.97% | 10000 nM 3.07%

O=S1(=O)c2cccc3cccc(c23)N1CCCN1CCN(c2ccc(F)cc2)CC1 [fananserin]
inactive: 1 nM -2.57% | 8.33 nM -1.46% | 100 nM -1.21% | 833.33 nM -2.34% | 10000 nM -0.89%

COc1cc2c(cc1OC)C1CC(=O)C(CC(C)C)CN1CC2 (stereo not given) [tetrabenazine]
inactive: 1 nM -2.11% | 8.33 nM 0.64% | 100 nM 1.22% | 833.33 nM 2.22% | 10000 nM 0.85%

Oc1ccc(-c2nc(-c3ccc(F)cc3)c(-c3ccncc3)[nH]2)cc1
inactive: 1 nM 0.33% | 8.33 nM 1.64% | 100 nM -1.29% | 833.33 nM 2.83% | 10000 nM 8.91%

CCOc1nc2cccc(C(=O)O)c2n1Cc1ccc(-c2ccccc2-c2nnn[nH]2)cc1 [candesartan]
inactive: 1 nM -1.63% | 8.33 nM -2.91% | 100 nM -3.25% | 833.33 nM -3.84% | 10000 nM -1.38%

C[C@H](c1ccc2ccc(OC3CCC(C(F)(F)F)CC3)c(C(F)(F)F)c2c1)N1C2CCC1CC(C(=O)O)C2 (stereo not given in full) [autotaxin-modulator-1]
inactive: 1 nM -1.22% | 8.33 nM -0.49% | 100 nM 0.86% | 833.33 nM 0.12% | 10000 nM 1.02%

CCC(=O)O[C@@H]1CC(=O)O[C@H](C)C/C=C/C=C/[C@H](OC(C)=O)[C@H](C)C[C@H](CC=O)[C@H](O[C@@H]2O[C@H](C)[C@@H](O[C@H]3C[C@@](C)(OC(C)=O)[C@@H](OC(=O)CC)[C@H](C)O3)[C@H](N(C)C)[C@H]2O)[C@H]1OC [miocamycin]
inactive: 1 nM 2.92% | 8.33 nM 1.39% | 100 nM 1.33% | 833.33 nM 3.25% | 10000 nM -2.09%

CC(C)=CC[C@@H](O)C1=CC(=O)c2c(O)ccc(O)c2C1=O [Shikonin]
inactive: 1 nM 0.59% | 8.33 nM 0.65% | 100 nM 0.38% | 833.33 nM 3.65% | 10000 nM 2.04%

O=c1[nH]cc(F)c(=O)[nH]1 [5-fluorouracil]
inactive: 1 nM 0.75% | 8.33 nM 1.63% | 100 nM 1.29% | 833.33 nM 0.37% | 10000 nM 1.52%

Cc1nc2c([nH]1)-c1ccccc1N(C(=O)c1ccc(NC(=O)c3ccccc3-c3ccccc3)cc1)CC2 [conivaptan]
inactive: 1 nM 3.24% | 8.33 nM -1.76% | 100 nM 0.14% | 833.33 nM -0.62% | 10000 nM -6.5%

CC1=C(/C=C/C(C)=C/C=C/C(C)=C/C=O)C(C)(C)CCC1 [retinaldehyde]
inactive: 1 nM -0.27% | 8.33 nM 1.56% | 100 nM 3.22% | 833.33 nM 6.75% | 10000 nM 10.4%

C=CCC1(CC(C)C)C(=O)NC(=O)NC1=O [butalbital]
inactive: 1 nM -0.15% | 8.33 nM 4.37% | 100 nM 2.7% | 833.33 nM 1.69% | 10000 nM 1.37%

Oc1ccc(/C=C/c2cc(O)cc(O)c2)cc1 [resveratrol]
inactive: 1 nM 1.06% | 8.33 nM 0.64% | 100 nM -2.17% | 833.33 nM -0.25% | 10000 nM 3.82%

CCOC(=O)[C@H](CCc1ccccc1)N[C@@H](C)C(=O)N1Cc2ccccc2C[C@H]1C(=O)O [quinapril]
inactive: 1 nM 1.54% | 8.33 nM 1.58% | 100 nM 0.68% | 833.33 nM 2.09% | 10000 nM 4.29%

COc1ccc2[nH]c3c(-c4cccc5ccccc45)nccc3c2c1
inactive: 1 nM -2.63% | 8.33 nM 0.26% | 100 nM -0.2% | 833.33 nM -4.62% | 10000 nM -2.93%

O=C(O)c1ccc2c(c1)nc(Nc1cccc(Cl)c1)c1ccncc12
inactive: 1 nM -2.63% | 8.33 nM 0.18% | 100 nM -2.24% | 833.33 nM 0.52% | 10000 nM -1.33%

C[C@H]1O[C@H](O[C@H]2[C@H](O)[C@@H](O)[C@@H](O[C@H]3[C@H](O)[C@@H](O)C(O)O[C@@H]3CO)O[C@@H]2CO)[C@H](O)[C@@H](O)[C@@H]1N[C@H]1C=C(CO)[C@@H](O)[C@H](O)[C@H]1O (stereo not given in full) [acarbose]
inactive: 1 nM 0.51% | 8.33 nM 1.35% | 100 nM -0.08% | 833.33 nM -0.03% | 10000 nM -0.32%

From the supplement of paper PMC13380429
